Source: PubChem BioAssay (National Center for Advancing Translational Sciences (NCATS))
DT40 TDP1 CPT: DT40-hTDP1 cell growth loss with CPT; Potency, µM (highest dose often 46.2 µM), without a hit: at the top dose activity change, negative = growth inhibition, actives largely listed as inhibitors; chicken DT40 Tdp1-/-;hTDP1 cells + 20 nM CPT, ATP luminescence, 48 h; actives 12% (n = 420,000); further: potency means the concentration at half of the fitted maximal effect; on the % scale 0 is the no-effect control and ±100 the full control effect; nearly all actives have a fitted effect of over 55% in size
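Chicken DT40 Tdp1-/- cells complemented with human TDP1, 400 cells/well, exposed to compounds plus 20 nM camptothecin for at least 48 h at 37 C; viability read as ATP content by CellTiter-Glo luminescence.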
TGFb inhibitor: inhibitors of TGF-b signaling | HepG2 CAGA-GFP TGF-b/SMAD3 reporter, GFP fluorescence, 18 h; TGF-beta stimulated, 500 pg/mL final | Potency, µM (titrated, usually from 46.1 µM), for the others: top-dose activity, negative = inhibition, hits mostly inhibitors | actives 1.2% (n = 410,000) | AID 588855; further: potency means the concentration at half of the fitted maximal effect; on the % scale 0 is the no-effect control and ±100 the full control effect; nearly all actives have a fitted effect of over 65% in size
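Using HEPG2 CAGA-GFP reporter cells at 1000 cells/well, we pinned test compounds, stimulated with recombinant TGF-beta (500 pg/mL final) and measured total well GFP after 18 h.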
HepG2 tox: counter-screen for TGF-b inhibitors: cytotoxicity in HepG2 cells. HepG2 CAGA-GFP viability, ATP luminescence, 18 h. Potency, µM (top dose mostly 46.1 µM), inactives show at the top dose activity change, negative = cytotoxicity, most hits filed as cytotoxic. actives 0.76% (n = 410,000). AID 588856; further: potency means the concentration at half of the fitted maximal effect
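CellTiter-Glo luminescence gave cytotoxicity after 18 hours at 37 degrees C. The cells were HepG2 CAGA-GFP in 1% FBS DMEM, stimulated with 500 pg/mL TGF-beta after compound addition. %Activity was normalised to no-cell wells (complete cell-killing) and DMSO (no toxicity), and curves were fitted and classified.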
TDP1 inh: blocks human tyrosyl-DNA phosphodiesterase 1; recombinant TDP1, AlphaScreen DNA substrate cleavage; Potency, µM (highest dose often 130 µM), inactives show at the top dose activity change, negative = inhibition, hits mostly inhibitors; Q9NUW8; actives 0.28% (n = 350,000); AID 485290; further: potency means the concentration at half of the fitted maximal effect; on the % scale 0 is the no-effect control and ±100 the full control effect; nearly all actives have a fitted effect of over 40% in size
Target sequence (Q9NUW8 whole entry, looked up): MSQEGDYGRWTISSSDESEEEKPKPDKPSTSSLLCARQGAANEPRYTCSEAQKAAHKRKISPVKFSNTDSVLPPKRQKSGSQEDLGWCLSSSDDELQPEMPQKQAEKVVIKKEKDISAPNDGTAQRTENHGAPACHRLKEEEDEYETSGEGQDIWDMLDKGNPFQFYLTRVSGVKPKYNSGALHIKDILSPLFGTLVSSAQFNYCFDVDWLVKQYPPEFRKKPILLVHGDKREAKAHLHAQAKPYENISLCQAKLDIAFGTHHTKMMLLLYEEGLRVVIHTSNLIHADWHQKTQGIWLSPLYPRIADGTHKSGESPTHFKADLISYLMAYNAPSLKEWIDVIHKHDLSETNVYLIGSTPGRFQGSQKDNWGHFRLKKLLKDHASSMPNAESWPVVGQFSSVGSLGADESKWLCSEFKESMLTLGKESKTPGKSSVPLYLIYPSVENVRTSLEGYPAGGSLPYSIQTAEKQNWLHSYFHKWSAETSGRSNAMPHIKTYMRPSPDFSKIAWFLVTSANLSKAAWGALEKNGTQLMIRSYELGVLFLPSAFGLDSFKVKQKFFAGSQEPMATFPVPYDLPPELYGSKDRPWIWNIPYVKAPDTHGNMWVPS
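AlphaScreen read-out: signal falls as enzyme removes the 3' tyrosine-FITC from a 5'-biotinylated DNA oligo (15 nM, 5 min, RT). Enzyme was E. coli-made recombinant Tdp1 at 1 nM, exposed to compound for 15 min beforehand; beads 10 ug/ml, 10 min.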
IL-1B inflam inh: blocks inflammasome-driven IL-1 beta release; THP-1 LPS/ATP IL-1B secretion, AlphaLISA, 16 h; active compounds read low; activity change, % at 57.5 µM; actives 4.7% (n = 360,000); in the data active means activity change below about -50%; inconclusive means mostly about -30% to -49%; further: on the % scale 0 is the no-effect control and ±100 the full control effect
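Secreted IL-1B measured by AlphaLISA bead assay after 16 h compound exposure of THP-1 cells; compounds (final up to 57.5 uM) added 1 h before LPS (250 ng/mL) and ATP (1.25 mM) stimulation; lower signal means less secretion.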
DT40 TDP1 no CPT: qHTS for Inhibitors of human tyrosyl-DNA phosphodiesterase 1 (TDP1): qHTS in cells in absence of CPT | AID 686978, 2013 | actives 15% (n = 420,000) | Potency, µM (titrated, usually from 46.2 µM), inactives show at the top dose activity change, negative = growth inhibition, usual class: inhibitors | DT40 Tdp1-/- hTDP1 cells, no CPT, ATP luminescence, 48 h; further: potency means the concentration at half of the fitted maximal effect; on the % scale 0 is the no-effect control and ±100 the full control effect; nearly all actives have a fitted effect of over 55% in size
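Luminescent ATP content (CellTiter-Glo) served as the growth readout. Knockout chicken DT40 cells expressing human TDP1 were exposed to compounds without camptothecin for a minimum 48 hr at 37 °C.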
Starred values were filed as active, the others as inactive; ? = inconclusive; . = no result given; [ ] = remark or other dose. The list is not random: actives were taken first. Their share in the collection is about 18%. Unless noted, the call rests on the fitted dose curve; in most records, active means well fitted curve in the direction sought with a large enough effect; inconclusive means small, poorly fitted or top-dose-only effect, or another doubt; inactive means no such curve, though single readings can be large; an effect the other way counts as inactive or inconclusive.

SMILES	DT40 TDP1 CPT	TGFb inhibitor	HepG2 tox	TDP1 inh	IL-1B inflam inh	DT40 TDP1 no CPT
CCOc1ccc(-c2nnc(N3CCCCC3)c3ccccc23)cc1	23µM*	-1%	-28%	0%	?	16µM*
O=C1CNC(=O)c2cc(Cl)ccc2N1	-12%	-1%	2%	.	9	-23%
Cc1nc2ccc(NS(=O)(=O)c3c(F)cc(F)cc3Br)cc2s1	?	?	-22%	2%	27	6.5µM*
Cc1cccc(N(C)C(=O)c2cnn(-c3ccccc3)c2C)c1	2%	19%	-52%	.	-1	?
CCCn1c(N/N=C\C=C\c2ccccc2)nc2c1c(=O)[nH]c(=O)n2C	15µM*	-15%	-29%	5%	1	16µM*
CC(C)=C1C(=O)C(c2ccccc2)=C2CN3C(=O)N(CCc4ccccc4)C(=O)[C@]3(C)[C@H]21	.	.	.	7%	.	.
CC(C)c1nn2c(=O)cc(COC(=O)c3cccc(NC(=O)COc4ccc(F)cc4)c3)nc2s1	13µM*	0%	-8%	1%	.	21µM*
CCN(CC)C(=O)CSc1nc2ccc(NC(=O)CSc3nccn3C)cc2s1	-29%	-2%	-10%	3%	-53*	16µM*
COc1cccc2c1OC[C@@H](CO)[C@H]2N(C)C(=O)Nc1ccccc1	-5%	18%	7%	2%	18	0%
CCCCOC(=O)C1=C(C)NC(=O)NC1c1cc2c(cc1Br)OCO2 (stereo not given)	23µM*	?	-18%	4%	?	23µM*
COc1ccccc1NS(=O)(=O)c1cccc(C(=O)N2CCCC2)c1	1%	11%	-3%	0%	5	19%
Cc1nc(-c2ccccc2)sc1C(=O)/C=C/c1ccc(Cl)cc1	15µM*	6%	-33%	4%	-86*	23µM*
COc1ccccc1/C=C/C=N/n1c(-c2n[nH]c3c2CCC3)n[nH]c1=S	?	?	4%	4%	-23	13µM*
O=C(CCNC(=O)c1ccccc1)OCC(=O)c1ccccc1	4%	-16%	-14%	6%	0	2%
Cc1cc(C)n2nc(C(=O)N3CCN(c4ccc([N+](=O)[O-])cc4)CC3)nc2n1	-18%	19%	5%	6%	0	-11%
COc1ccc(Cn2c(C3CC3)nc3ccc(NC(C)=O)cc3c2=O)cc1	-6%	-5%	-33%	8%	-18	-26%
O=C(Nc1ccc(F)cc1F)c1cccc2c1C(=O)N(C1CCCCC1)C2	?	-19%	-6%	-7%	.	?
Cc1ccc2ccc3c(c2n1)NS(=O)(=O)c1ccc(C(F)(F)F)cc1-3	.	7.1µM*	4%	-14%	.	.
O=S(=O)(O)Oc1ccc(C(c2ccc(OS(=O)(=O)O)cc2)c2ccccn2)cc1	-2%	.	.	.	.	8%
CS(=O)(=O)Nc1cccc(NC(=O)C2Cc3c(-c4cccc(F)c4)ccnc3O2)c1 (stereo not given)	5.2µM*	-14%	-65%	.	-10	3.3µM*
O=C(NCCN1CCN(c2cccc(Cl)c2)CC1)Nc1ccccc1C(F)(F)F	?	-21%	-39%	0%	.	18µM*
O=C(N/N=C/c1ccc(Br)s1)c1cccs1	16µM*	-24%	-43%	7%	10	21µM*
COc1ccc(C(C#N)=Cc2ccc(NC(C)=O)cc2)cc1	-2%	-6%	7%	.	-7	-26%
CCCS(=O)(=O)NC(=O)C1(C)CCN(C(=O)c2c(F)cccc2F)C1 (stereo not given)	-5%	-1%	-2%	.	15	-5%
COc1ccccc1Oc1c(NS(=O)(=O)c2ccc(C(C)(C)C)cc2)nc(-c2ncccn2)nc1OCCO	?	.	.	.	.	-23%
SMILES	DT40 TDP1 CPT	TGFb inhibitor	HepG2 tox	TDP1 inh	IL-1B inflam inh	DT40 TDP1 no CPT
COc1ccccc1C(=O)NC1CC(C)(C)NC(C)(C)C1	-1%	7%	5%	.	21	1%
O=C(O)c1cc(-c2ccc(Cl)c(Cl)c2)n(-c2ccc(F)cc2)n1	9%	8%	5%	.	13	-4%
CS/C(=N\S(=O)(=O)c1cccs1)NC(=O)CSc1nc2ccccc2s1	?	-1%	6%	-6%	31	?
CCCCC(O)c1ccccc1 (stereo not given)	4%	.	.	.	.	-12%
Cc1ccc(-c2csc(-c3c[nH]c4ccccc34)n2)c(C)c1	?	?	20µM*	8%	14	?
Cc1ccc(CN(C)C(=O)CN2C(=O)NC(c3ccccc3)(c3ccccc3)C2=O)c(C)c1	?	?	-30%	3%	-63*	16µM*
O=C(NCc1ccccc1)c1onc(CSc2ccccc2)c1C(=O)NCC1CC1	13µM*	?	0%	-4%	-52*	21µM*
CSc1nc(N)nc2c1ncn2CC(=O)Nc1ccc(C)c(C)c1	13µM*	-12%	-3%	0%	24	15µM*
Cc1cc(N2CCN(C(c3ccccc3)c3ccccc3)CC2)n2ncnc2n1	23µM*	9%	-66%	6%	23	?
O=C1CCc2cc(S(=O)(=O)Nc3ccc(Cl)c(Cl)c3)ccc2N1	.	.	.	1%	.	.
CSc1nc2sc3c(c2c(=O)[nH]1)CCC3	-10%	-21%	15%	5%	6	-17%
COc1ccc(S(=O)(=O)NC2CCCCC2)cc1-n1cnnn1	-12%	1%	18%	5%	30	21µM*
Cc1cc(=O)n(CC(=O)N2CCN(c3ccccc3F)CC2)c2c1c(C)nn2C	16µM*	-30%	-32%	6%	.	8.2µM*
N#Cc1nc(NCCCCO)nc(Nc2ccccc2)n1	.	.	.	10%	.	.
Nc1nc(SCC(=O)NC2CCCCC2)n[nH]1	4%	1%	1%	0%	4	-1%
CCN(CC)S(=O)(=O)c1cccc(C(=O)N/N=C(\C)c2ccc(O)cc2O)c1	4.6µM*	21%	-29%	3%	93	6.5µM*
